Bioassay records as filed in PubChem BioAssay.
Luciferase inh: Photinus pyralis luciferase inhibition. P08659. purified P. pyralis luciferase, luminescence, biochemical. Potency, µM (titrated, usually from 115 µM), hits mostly inhibitors. actives 2.5% (n = 76,000). AID 1347043; further: nearly all actives have a fitted effect of over 65% in size
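Cell-free enzyme assay, 10nM P. pyralis luciferase, luciferin and ATP each at 10uM. Inhibition profiled over a 6-point titration, read as luminescence.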
HEK293 tox: HEK 293 cell cytotoxicity | HEK 293 viability, ATP luminescence (CellTiter-Glo), 48-72 h | Potency, µM (series often up to 115 µM), for inactives: at the top dose activity change, negative = cytotoxicity, usual class: inhibitors | actives 6.6% (n = 94,000); further: nearly all actives have a fitted effect of over 60% in size
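Pintool-delivered compounds were incubated with HEK 293 cells (250 cells/well) at 37 degree Celsius for 48 or 72 hr. ATP-dependent luminescence (CellTiter-Glo) then reported remaining viable cells.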
hNpr1 antagonist: antagonists of human natriuretic peptide receptor Npr1. P16066. AID 1347048. Potency, µM (top dose mostly 46.3 µM), inactives show at the highest dose activity change, negative = inhibition, actives largely listed as inhibitors. actives 1.6% (n = 76,000). HEK293 hNpr1 GloSensor cGMP, ANP-stimulated luminescence; calls by dose curve; further: nearly all actives have a fitted effect of over 60% in size
Target sequence (P16066 whole entry, looked up): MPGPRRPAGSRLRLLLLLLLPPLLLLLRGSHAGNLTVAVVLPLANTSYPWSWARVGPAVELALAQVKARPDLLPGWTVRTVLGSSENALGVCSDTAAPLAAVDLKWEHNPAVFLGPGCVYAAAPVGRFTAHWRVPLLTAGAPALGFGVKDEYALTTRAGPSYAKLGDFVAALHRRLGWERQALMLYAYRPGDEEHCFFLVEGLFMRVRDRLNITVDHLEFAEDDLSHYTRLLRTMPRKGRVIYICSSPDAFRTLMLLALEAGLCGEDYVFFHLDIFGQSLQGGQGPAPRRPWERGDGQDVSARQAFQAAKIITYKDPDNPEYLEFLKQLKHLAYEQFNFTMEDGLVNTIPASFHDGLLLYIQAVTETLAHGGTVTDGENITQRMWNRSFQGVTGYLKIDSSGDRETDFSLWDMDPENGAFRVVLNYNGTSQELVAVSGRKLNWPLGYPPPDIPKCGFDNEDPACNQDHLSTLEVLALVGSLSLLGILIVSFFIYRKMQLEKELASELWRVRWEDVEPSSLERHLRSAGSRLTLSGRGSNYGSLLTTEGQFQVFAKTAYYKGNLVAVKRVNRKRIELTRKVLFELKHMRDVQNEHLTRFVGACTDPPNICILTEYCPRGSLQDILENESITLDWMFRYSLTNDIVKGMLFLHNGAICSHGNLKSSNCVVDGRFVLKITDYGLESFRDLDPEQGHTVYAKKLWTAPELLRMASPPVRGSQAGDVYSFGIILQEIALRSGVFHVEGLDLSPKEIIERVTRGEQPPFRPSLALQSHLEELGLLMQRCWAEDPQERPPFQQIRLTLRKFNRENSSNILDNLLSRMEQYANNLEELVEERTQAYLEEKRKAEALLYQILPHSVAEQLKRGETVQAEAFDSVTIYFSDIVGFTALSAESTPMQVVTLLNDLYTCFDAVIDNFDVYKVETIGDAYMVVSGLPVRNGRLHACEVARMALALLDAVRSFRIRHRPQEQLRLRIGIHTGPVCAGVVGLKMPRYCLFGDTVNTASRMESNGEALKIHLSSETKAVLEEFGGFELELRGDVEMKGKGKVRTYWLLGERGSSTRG
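Compound pre-incubated 30 min at room temperature on GloSensor-loaded HEK293 cells stably carrying hNpr1 and the pGS-40F cGMP biosensor. Stimulation uses hNppA at 0.1 nM final; luminescence is taken at baseline and 20 min post-agonist.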
SNCA expr inh: inhibitors of alpha-synuclein (SNCA) gene expression. HEK-293 SNCA-luciferase knock-in, luminescence, 24 h. actives 0.17% (n = 140,000). Potency, µM (titrated, usually from 57.2 µM), without a hit: top-dose activity change, negative = inhibition, actives largely listed as inhibitors. AID 1671194;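 further: plate controls were DMSO cells for no effect and cell-free wells for full effect; nearly all actives have a fitted effect of over 45% in size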
NIH3T3 tox: kills NIH 3T3 cells. actives 4.3% (n = 94,000). NIH 3T3 viability, CellTiter-Glo ATP luminescence, 48-72 h. Potency, µM (top dose mostly 96.7 µM), inactives show top-dose activity change, negative = cytotoxicity, usual class: inhibitors; further: nearly all actives have a fitted effect of over 55% in size
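Cytotoxicity is measured as loss of cellular ATP: NIH 3T3 cells (400/well) are exposed to compound for 48 or 72 hr at 37 °C, then CellTiter-Glo luminescence is imaged after 10 min at room temperature.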
SNCA viab count: counter-screen for SNCA expression inhibitors: cell viability | Potency, µM (doses to about 57.1 µM), for the others: top-dose activity change, negative = cytotoxicity, actives largely listed as cytotoxic | HEK-293-SNCA-luc viability, GF-AFC fluorescence, 24 h | actives 0.12% (n = 150,000);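 further: 0% = DMSO-treated cells and -100% = medium-only wells without cells; nearly all actives have a fitted effect of over 30% in size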
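HEK-293-SNCA-luc cells (1500/well) plated 24 h, then exposed 24 h to a dilution series; GF-AFC added 30 min at 37C, fluorescence 405/540 nm; normalised to medium-only and DMSO wells, Hill fit.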
The depositor's hits bear a star; ! = not confirmed by another sample; [ ] = remark or other dose. Most compounds without a hit are left out; they make up all but 7.2% or so of the library. Unless noted, the call rests on the fitted dose curve; in most records, active means well fitted curve in the direction sought with a large enough effect; inconclusive means small, poorly fitted or top-dose-only effect, or another doubt; inactive means no such curve, though single readings can be large; an effect the other way counts as inactive or inconclusive. Unless noted, on the % scale 0 is the no-effect control and ±100 the full control effect; potency means the concentration at half of the fitted maximal effect.

What do the screens show for `O=C(NCCc1ccccc1F)c1nc2sccn2c1-c1cccnc1`?
HEK293 tox: inconclusive; SNCA expr inh: 18.1%; NIH3T3 tox: inconclusive; SNCA viab count: -3.2%

Results for COCCNC(=O)c1nc(-c2ccccc2)c2ccccn12 ?
Luciferase inh: inactive; HEK293 tox: 100µM*; hNpr1 antagonist: 6.9%[70.6 µM]; SNCA expr inh: 7.7%[87.6 µM]; NIH3T3 tox: inconclusive; SNCA viab count: 4.2%[87.6 µM]

Results for CCC(=O)N1CCN(c2nc3c(s2)CC(C(=O)N2CCN(CC)CC2)CC3)CC1 (stereo unspecified) ?
Luciferase inh: inactive; HEK293 tox: -2.4%; hNpr1 antagonist: -2.1%; SNCA expr inh: 13.9%; NIH3T3 tox: -20.3%; SNCA viab count: 10.5%

What do the screens show for `CN(C)c1ccc(CN2CCn3c(nn(-c4ccc(F)cc4F)c3=O)C2)cc1`?
Luciferase inh: inactive; HEK293 tox: -22.8%; hNpr1 antagonist: inconclusive; SNCA expr inh: 9.2%; NIH3T3 tox: -22.5%; SNCA viab count: -1.6%

How did O=C(c1cccc(F)c1)N1CCN(C(=O)c2nnn3c2COC(c2ccc(F)cc2)C3)CC1 (stereo unspecified) do in these assays?
Luciferase inh: inactive; HEK293 tox: inconclusive; hNpr1 antagonist: inconclusive; SNCA expr inh: 6.6%; NIH3T3 tox: -17.7%; SNCA viab count: 7.0%

How did Cc1ccc(NC(=O)CN2C(=O)NC3(CCS(=O)(=O)CC3)C2=O)cc1C do in these assays?
Luciferase inh: inactive; HEK293 tox: 17.3%; hNpr1 antagonist: 2.1%; SNCA expr inh: 21.7%; NIH3T3 tox: inactive; SNCA viab count: 1.7%

Results for COc1ccc(NC(=O)O[C@@H]2C=C[C@H](c3c(C)nn(-c4ccc(C)c(Cl)c4)c3C)C2)cc1 ?
Luciferase inh: inactive; HEK293 tox: inconclusive; hNpr1 antagonist: -3.2%; SNCA expr inh: 60.4%; NIH3T3 tox: inconclusive; SNCA viab count: -11.6%

How did COCCn1ccc2c(C3=CCOCC3)nc(-c3cccc4[nH]ncc34)cc21 do in these assays?
Luciferase inh: inactive; HEK293 tox: inconclusive; hNpr1 antagonist: -11.2%[70.6 µM]; SNCA expr inh: 2.0%[87.6 µM]; NIH3T3 tox: inconclusive; SNCA viab count: -12.3%[87.6 µM]

How did CN(C)c1ccc(Nc2ncncc2-c2nc(-c3ccccc3)no2)cc1 do in these assays?
Luciferase inh: inactive; HEK293 tox: inactive; hNpr1 antagonist: -4.3%; SNCA expr inh: 60.2%; NIH3T3 tox: inactive; SNCA viab count: 1.3%

What do the screens show for `Cn1nccc1-c1ccc2ncn(-c3ccccc3)c(=O)c2n1`?
Luciferase inh: inconclusive; HEK293 tox: inactive; hNpr1 antagonist: -1.8%[70.6 µM]; SNCA expr inh: 3.1%[87.6 µM]; NIH3T3 tox: inconclusive; SNCA viab count: 1.6%[87.6 µM]

How did N#Cc1ccc(C(=O)N[C@H]2[C@H](O)[C@H](O)C[C@@H]2c2cccnc2)cc1 do in these assays?
Luciferase inh: inactive; HEK293 tox: inactive; hNpr1 antagonist: 0.4%[70.6 µM]; SNCA expr inh: -7.1%[87.6 µM]; NIH3T3 tox: -0.7%[174 µM]; SNCA viab count: -7.3%[87.6 µM]

How did O=C(NCc1ccccc1)C1CCN(Cc2ccccc2-c2ccccc2F)CC1 do in these assays?
HEK293 tox: 50.1µM*; NIH3T3 tox: inconclusive

Results for O=c1n(-c2ccc(C(F)(F)F)cc2)nc2n1CCN(Cc1ccccn1)C2 ?
Luciferase inh: inconclusive; HEK293 tox: inconclusive; hNpr1 antagonist: 4.5%; SNCA expr inh: 66.7%; NIH3T3 tox: inconclusive; SNCA viab count: 5.4%

What do the screens show for `C[S+](=O)([O-])N1CC2(Cc3ccccc31)CN(C(=O)c1cccc(Cl)c1)C2`?
Luciferase inh: inactive; HEK293 tox: inconclusive; hNpr1 antagonist: 0.4%; SNCA expr inh: -12.4%; NIH3T3 tox: inconclusive; SNCA viab count: 5.3%

Results for Cc1ccc(-c2nnc(SCCOc3ccccc3)o2)cc1 ?
SNCA expr inh: 37.7%; SNCA viab count: 7.3%

Results for CC(C)n1cc(CN2CCCC23CCN(c2ccc(C(F)(F)F)cn2)CC3)cn1 ?
Luciferase inh: inactive; HEK293 tox: inconclusive; hNpr1 antagonist: inconclusive; SNCA expr inh: -10.6%; NIH3T3 tox: inconclusive; SNCA viab count: -22.0%

Results for O=c1cc(N2CCOCC2)oc2c(-c3cccc4[nH]ccc34)nccc12 ?
Luciferase inh: inactive; HEK293 tox: inconclusive; hNpr1 antagonist: 6.9%[70.6 µM]; SNCA expr inh: -7.5%[87.6 µM]; NIH3T3 tox: 8.91µM*; SNCA viab count: -2.7%[87.6 µM]

Results for CCOc1cc(C(=O)NC2CCN(c3cc(-c4ccc(F)cc4)[nH]n3)C2)cc(OCC)c1OCC (stereo unspecified) ?
Luciferase inh: inactive; HEK293 tox: 35.5µM*; hNpr1 antagonist: 1.0%; SNCA expr inh: -12.8%; NIH3T3 tox: 25.1µM*; SNCA viab count: -25.2%

What do the screens show for `O=C(C[C@@H]1O[C@H](CNC(=O)Nc2ccccc2)[C@@H](O)[C@H]1O)NC1CC1`?
Luciferase inh: inconclusive; HEK293 tox: -4.8%[172 µM]; hNpr1 antagonist: -3.8%[70.6 µM]; SNCA expr inh: 18.1%[87.6 µM]; NIH3T3 tox: 0.3%[174 µM]; SNCA viab count: 7.1%[87.6 µM]

Results for COC[C@@H]1CCCN1Cc1cn(Cc2ccccc2)nc1-c1cc2ccccc2o1 ?
Luciferase inh: 28.2µM*; HEK293 tox: inconclusive; hNpr1 antagonist: -9.8%; SNCA expr inh: 39.2%; NIH3T3 tox: inconclusive; SNCA viab count: -15.7%

How did O=C(c1ccccc1Cl)N1CCN(C(=O)c2nnn3c2COC(c2ccccc2)C3)CC1 (stereo unspecified) do in these assays?
Luciferase inh: inactive; HEK293 tox: inconclusive; hNpr1 antagonist: -3.9%; SNCA expr inh: inconclusive; NIH3T3 tox: inactive; SNCA viab count: -21.0%

How did O=C(NC1CCN(c2cc(-c3ccccc3)[nH]n2)CC1)c1ccc2ccccc2n1 do in these assays?
Luciferase inh: inactive; HEK293 tox: 50.1µM*; hNpr1 antagonist: -24.4%; SNCA expr inh: -13.5%; NIH3T3 tox: 28.2µM*; SNCA viab count: -25.3%

Results for C=CCNC(=O)N1CCOC(CN(CC(C)C)C(=O)c2ccccc2)C1 (stereo unspecified) ?
Luciferase inh: inactive; HEK293 tox: 0.2%; hNpr1 antagonist: 0.2%; SNCA expr inh: -11.1%; NIH3T3 tox: -3.7%; SNCA viab count: 7.4%

What do the screens show for `Cc1ccccc1C(=O)N1CCC2(C1)C(=O)N(CCc1ccccc1)c1ccccc12` (stereo unspecified)?
Luciferase inh: inactive; HEK293 tox: 39.8µM*!; hNpr1 antagonist: -1.6%; SNCA expr inh: inconclusive; NIH3T3 tox: inconclusive; SNCA viab count: -4.2%

What do the screens show for `COc1ccc(-c2cc(C[C@H]3CNCC[C@H]3CC(=O)Nc3nccs3)no2)cc1`?
Luciferase inh: inactive; HEK293 tox: 100µM*; hNpr1 antagonist: -0.9%[70.6 µM]; SNCA expr inh: 28.0%[87.6 µM]; NIH3T3 tox: 79.4µM*; SNCA viab count: 4.4%[87.6 µM]

What do the screens show for `COc1cccc(-c2cn3c(n2)N(C(=O)c2cccs2)CCC3)c1`?
Luciferase inh: 35.5µM*; HEK293 tox: inconclusive; hNpr1 antagonist: -3.3%; SNCA expr inh: 121.0%; NIH3T3 tox: -11.4%; SNCA viab count: -9.1%

Results for COc1ccc(-c2cc(N3CCC(NC(=O)c4ccc(Cl)cc4)C3)n[nH]2)cc1 (stereo unspecified) ?
Luciferase inh: inactive; HEK293 tox: inconclusive; hNpr1 antagonist: -12.6%; SNCA expr inh: 11.8%; NIH3T3 tox: inconclusive; SNCA viab count: -7.9%
